Each structure is given as a SMILES string. Hit rate of the full screen: of about 330,000 compounds, about 5,800 (1.8%) were called active.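 Rule for the calls: active = inhibition above about 50% at the single tested dose (limit read from the data); inactive = the rest.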 Shown is part of a subset that was picked to be rich in actives.

We go through 96 compounds from PubChem BioAssay AID2599 (Sanford-Burnham Center for Chemical Genomics, 2010).

The target of this experiment is Sentrin-specific protease 6 (Homo sapiens) (UniProt Q9GZR1). The experiment can be described thus: SENP6 protease inhibitors, primary screen, biochemical, luminescence, uHTS (AID 2599).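 Note: plate controls were DMSO wells with enzyme for no effect and DMSO wells lacking enzyme for full effect.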 The conditions noted are these: Recombinant SENP6 catalytic domain, aminoluciferin luminescence; at 10 µM; hits give high values.
Chain of Sentrin-specific protease 6 (Homo sapiens) (Q9GZR1 628-1112 limits assumed): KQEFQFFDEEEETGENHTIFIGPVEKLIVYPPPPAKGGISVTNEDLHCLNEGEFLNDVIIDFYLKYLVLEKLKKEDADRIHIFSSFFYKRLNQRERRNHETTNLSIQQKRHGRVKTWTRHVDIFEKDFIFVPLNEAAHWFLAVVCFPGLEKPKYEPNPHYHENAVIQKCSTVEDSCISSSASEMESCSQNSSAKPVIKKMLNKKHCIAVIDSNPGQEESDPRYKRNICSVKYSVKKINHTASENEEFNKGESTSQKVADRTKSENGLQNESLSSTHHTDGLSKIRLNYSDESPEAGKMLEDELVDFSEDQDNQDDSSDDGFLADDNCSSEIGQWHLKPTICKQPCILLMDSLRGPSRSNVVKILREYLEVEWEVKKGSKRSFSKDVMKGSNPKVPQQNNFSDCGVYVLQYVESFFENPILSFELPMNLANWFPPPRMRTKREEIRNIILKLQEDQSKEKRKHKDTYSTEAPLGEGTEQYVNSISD
In the case of `Cc1cccc(CSc2nc3c(c(=O)n2C)SCC3)c1`, the inhibition (usually the change of the read-out against control, counted positive when it falls) was 21.2% (inactive).
For the compound `COc1ccccc1CC(=O)Nc1ccc(F)cc1F`, the inhibition is -5.72% (inactive).
Turning to `Cc1cccc(C(=O)Nc2ccc(C(=O)N/N=C/c3cccc(C)n3)cc2)c1`, the inhibition was -5% (inactive).
With `O=S(=O)(c1ccc(Br)cc1)N1CCC(c2nc3ccccc3[nH]2)CC1` the figure was -3.25% (inactive); with `COc1cccc(N2C(=O)CC(N3CCc4ccccc4C3)C2=O)c1` (stereo unspecified), 0.083% (inactive).
The same measure for `COc1cccc2sc(Nc3nc(C)c(C(C)=O)s3)nc12`: 87.8% (active); for `CCCc1ccc(OCC(O)CN2CCN(CCO)CC2)cc1` (stereo unspecified): 5.43% (inactive); for `CCc1noc(C)c1C(=O)Nc1nc(-c2ccccc2)cs1`: -13.3% (inactive).
For `COc1ccc(C(=O)O/N=C(\N)c2ccccn2)cc1[N+](=O)[O-]`, the inhibition is 13% (inactive).
With `CCOC(=O)[C@H]1CCC[C@@H](NS(=O)(=O)c2ccc(NC(C)=O)cc2)C1` the figure was 4.75% (inactive); with `O=Cc1ccc(Oc2cccc(C(F)(F)F)c2)nc1`, 7.02% (inactive); with `Cc1csc(NC(=O)c2ccc(C)s2)n1`, 0.083% (inactive).
Regarding `CC(C)NC(=S)Nc1cccc2cnccc12`, the inhibition is 5.39% (inactive).
With `COc1cc(/C=C2\Oc3ccc(C#Cc4ccc(O)cc4)cc3C2=O)cc(OC)c1` the figure was -11.5% (inactive); with `COC(=O)C1=C(C)N(C)C(=S)NC1c1cc(OC)ccc1OC` (stereo unspecified), 6.54% (inactive).
For `COc1ccc(C2=NOC3(CC(=O)N(c4ccc(Cl)cc4)C3=O)C2)c(OC)c1` (stereo unspecified), the inhibition is -7.66% (inactive).
For the compound `CC1CN(C(=S)SCC(=O)c2ccccc2)CC(C)O1` (stereo unspecified), the inhibition is -20.8% (inactive).
For `Cc1ccc(SCC(=O)Nc2ncc(C)s2)cc1`, the inhibition was -5.14% (inactive).
The same measure for `O=C1NNC(c2ccccc2)=N/C1=C\c1ccc(Cl)cc1`: 29.3% (inactive).
With `COC(=O)c1ccccc1NC(=O)C1CCN(S(=O)(=O)c2cc(OC)ccc2OC)CC1` the figure was -0.874% (inactive); with `C/C(=N\Nc1ncc(Cl)cc1Cl)c1cccs1`, 6.67% (inactive); with `Cc1cccc(OC(=O)c2sc3ncn(C)c(=O)c3c2C)c1`, 52.6% (active).
The same measure for `Cc1cc(C)c(C#N)c(SCC(=O)N(CC(C)C)C2CCS(=O)(=O)C2)n1` (stereo unspecified): -11.7% (inactive).
As to `Cc1ccc(NC(=O)CN2CCc3ccccc3C2)cc1`, the inhibition is -1.22% (inactive).
Turning to `Nn1c(Cc2cccc3ccccc23)nnc1SCC(=O)N1CC(=O)Nc2ccccc21`, the inhibition was -14.3% (inactive).
Consider `COc1cc(/C=N/Nc2nc3ccccc3s2)ccc1O`, for which the inhibition was 85.4% (active).
For `COC(=O)c1sc(NC(=O)c2ccc(OC)cc2OC)nc1C`, the inhibition is 74% (active).
In the case of `O=[N+]([O-])c1ccc(N/N=C2/CCCCC2c2ccccn2)c([N+](=O)[O-])c1` (stereo unspecified), the inhibition is -14.2% (inactive).
For the compound `CN(C)c1ccc(NC(=O)CN2C3CCCC2CC(NC(=O)c2ccccc2)C3)cc1` (stereo unspecified), the inhibition is -8.69% (inactive).
The same measure for `O=C(CCCN1C(=O)/C(=C/c2ccccc2)SC1=S)Nc1ccc(O)cc1`: 21.3% (inactive); for `CN(C(=O)c1ccccc1)c1nccnc1C#N`: 11.5% (inactive); for `CC1=CC(=C(C#N)c2nc3ccccc3s2)C=C(C)N1c1ccc(F)cc1F`: 63.9% (active).
Turning to `CC(C)N1C(=O)N(c2ccccc2)C(C)(O)CC1(C)C` (stereo unspecified), the inhibition is -17.1% (inactive).
With `CCc1cccc(NC(=O)COC(=O)C2CCN(c3ccc(C(F)(F)F)cn3)CC2)c1` the figure was 33.7% (inactive).
Regarding `CCC1(CC)NC(=O)N(CC(=O)OCC(=O)c2cc(C)c(C)cc2C)C1=O`, the inhibition is -10.6% (inactive).
With `Cc1ccc(S(=O)(=O)N2CCOCC2)cc1C(=O)OC1CCCCC1=O` (stereo unspecified) the figure was 7.83% (inactive).
As for `COC(=O)c1ccc(S(=O)(=O)N2CCc3ccccc3C2)cc1`, the inhibition is -14.9% (inactive).
On to `COC(=O)Cc1ccc(N(Cc2ccccc2F)S(=O)(=O)c2ccc(Br)cc2)cc1`, for which the inhibition was -6.45% (inactive).
The same measure for `Cc1cc(C)nc(-n2nc(C)cc2NC(=O)c2ccc(F)cc2F)n1`: 6.48% (inactive); for `COc1ccc(OCC(=O)Nc2ccc(NC(=O)c3ccco3)c(C)c2)cc1`: -34.6% (inactive).
`CSCCC(NC(=O)c1ccccc1)C(=O)N1CCN(Cc2ccc(Cl)cc2)CC1` (stereo unspecified): the inhibition was -6.84% (inactive).
The same measure for `O=C(Nc1ccccc1C(=O)Nc1ccncc1)c1ccc([N+](=O)[O-])cc1`: 58.6% (active); for `O=C(Nc1ccncc1)c1ccc([N+](=O)[O-])cc1Cl`: -18.8% (inactive); for `O=C(CCN1CCc2ccccc2C(O)(c2ccccc2)C1)c1ccc2c(c1)OCCO2` (stereo unspecified): -26.4% (inactive).
With `Cc1ccc(-n2[nH]c(C)c(/C=N/NC(=O)c3cccc([N+](=O)[O-])c3)c2=O)cc1C` the figure was 27.4% (inactive); with `O=C(CC1C(=O)NCCN1C(=O)c1ccc([N+](=O)[O-])cc1)Nc1cccc(Cl)c1` (stereo unspecified), -13.3% (inactive); with `NC1=NN(c2cccc(C(=O)O)c2)C(=O)C1`, 3.51% (inactive).
With `CCc1cccc(C)c1NC(=O)COC(=O)Cc1ccsc1` the figure was -15.1% (inactive); with `COc1ccc(C(=O)Nc2ccccc2C(=O)N/N=C/c2ccccc2OC)cc1`, 66.7% (active).
With `CCCCCC(O)(CCN1CCCCC1)c1ccccc1` (stereo unspecified), the inhibition was 5.63% (inactive).
With `CCOc1ccc(NC(=S)N2CCC(NC(=O)c3ccccc3)CC2)cc1`, the inhibition was -17.6% (inactive).
The same measure for `O=S(=O)(Cc1nnnn1-c1ccccc1)c1ccccc1`: 6.33% (inactive); for `C/C(=N\Nc1nncc2ccccc12)c1ccc(Cl)c([N+](=O)[O-])c1`: 1.2% (inactive).
For `O=C(COC(=O)c1ccc2c(c1)OCCO2)NCc1ccccc1Cl`, the inhibition is 3.1% (inactive).
In the case of `Cc1noc(C)c1C(=O)Nc1ccccn1`, the inhibition is -8.05% (inactive).
As to `CC(=O)c1cc2c(cc1N)OCO2`, the inhibition was 1.73% (inactive).
With `Brc1ccc(-c2noc(-c3ccccc3)n2)o1` the figure was -29.7% (inactive).
Regarding `CS(=O)(=O)Nc1ccccc1N=C(c1ccccc1)c1ccccc1`, the inhibition is -6.12% (inactive).
The same measure for `COc1ccccc1NC(=O)c1cc(Cl)nc2ccccc12`: -4.88% (inactive); for `O=C(/C=C/c1cnc2ccccc2n1)NC1CCCCCC1`: -2.57% (inactive).
As for `O=C(N/N=C/c1ccc([N+](=O)[O-])cc1)C(=O)N1CCCC1`, the inhibition was -54.5% (inactive).
In the case of `Cc1ccccc1C(=O)NC(=S)Nc1ccc(N2CCN(C(=O)c3ccccc3)CC2)cc1`, the inhibition is 2.96% (inactive).
The same measure for `CNc1nc(SC)nc(N(C#N)CC(=O)OC)n1`: 11.5% (inactive).
With `O=C(Nc1ccc2c(c1)CCC2)c1cccc(S(=O)(=O)N2CCN(c3ccc(F)cc3)CC2)c1` the figure was -2.68% (inactive); with `O=c1c2ccccc2ncn1/N=C/c1ccccc1`, 85.3% (active).
Turning to `O=C(c1ccc(NS(=O)(=O)c2ccc3[nH]c(=O)[nH]c3c2)cc1)N1CCCCC1`, the inhibition is -7.59% (inactive).
On to `CCOC(=O)N1CCC(NC(=O)c2cnn3ccccc23)CC1`, for which the inhibition is 3.17% (inactive).
As for `CSc1ccccc1NC(=O)c1cc(C2CC2)on1`, the inhibition is 52% (active).
The same measure for `NC(=O)Cc1nc2scc(-c3ccc(Cl)cc3)c2c(=O)[nH]1`: -10.5% (inactive).
With `COc1ccccc1OCC(=O)O/N=C(\N)c1ccccn1` the figure was 13.8% (inactive).
The same measure for `O=C(N/N=C\c1cc(Br)c(Br)o1)C1COc2ccccc2O1` (stereo unspecified): -7.15% (inactive).
Consider `CCOc1ncccc1C(=O)N(C)CC(=O)Nc1ccc(F)cc1`, for which the inhibition is -13.5% (inactive).
Take `COc1ccc(C(=O)NCC(=O)N/N=C/c2ccc([N+](=O)[O-])s2)cc1OC`: the inhibition is 48.9% (inactive).
With `O=C(c1cccs1)N1CCC(c2nc3ccccc3s2)CC1` the figure was 5.91% (inactive); with `Cc1ccc(F)c(NC(=O)CCOc2ccccc2C)c1`, 5.27% (inactive).
With `COc1cccc(C(=O)Nc2nc3ccc(S(C)(=O)=O)cc3s2)c1` the figure was 89.1% (active); with `CC(C)C(=O)Nc1ccc(C(=O)NNC(=O)c2cccs2)cc1`, 3.9% (inactive).
As for `CCC(NC(=O)c1cc(COc2ccc(F)c(F)c2)on1)c1ccncc1` (stereo unspecified), the inhibition was 12.2% (inactive).
The same measure for `C=CCN(CC=C)C(=O)COC(=O)c1n[nH]c2ccccc12`: -20.6% (inactive); for `O=C(Nc1ccccc1)O/N=C1/CCCc2occc21`: -12.8% (inactive); for `CC(=O)n1c(C=Nc2ccccc2)c(O)c2ccccc21`: -2.55% (inactive).
With `CCCCN1C(N)=NC[C@@H]1CC1CCCCC1` the figure was -9.84% (inactive); with `CCCc1cc(C(=O)Nc2ccc(Cl)cn2)cs1`, 86.5% (active); with `COc1ccc(OC)c(C(=O)c2ccc(Cl)cc2)c1`, 6.03% (inactive).
With `Cc1ccnc(NC(=O)c2ccoc2C)c1` the figure was 88.3% (active); with `Cc1ccc(-c2nc(-c3ccncc3)no2)c(C)c1`, 49.8% (inactive); with `Fc1ccc2nc(N3CCCCC3)sc2c1`, 89.5% (active).
In the case of `Cc1cccc(NC(=O)/C=C/c2ccc3c(c2)OCO3)n1`, the inhibition was 82.7% (active).
For `COc1ccc(/C=N/Nc2ccccc2C(=O)O)cc1`, the inhibition is 93.1% (active).
Take `O=c1oc2cc(O)ccc2cc1-c1ccc(F)cc1`: the inhibition was 98% (active).
In the case of `COc1ccc(/C=N/OCC(=O)N(Cc2ccccc2)c2ccccc2C(=O)O)cc1`, the inhibition was -17.2% (inactive).
For `Cc1cccc(NC(=O)COc2ccc(Br)cc2C)n1`, the inhibition was 69.2% (active).
For `CCc1ccc(NC(=O)COC(=O)c2cccs2)cc1`, the inhibition was 8.32% (inactive).
The same measure for `Cc1ccc2nc(-c3ccc(Br)cc3)cn2c1`: 89.9% (active).
The same measure for `Cc1occc1C(=O)Nc1cccc(Cn2cccn2)c1`: -1.37% (inactive); for `CCNc1nc(SCCOc2ccccc2)nc(N(C)C)n1`: -7.75% (inactive).
